7 molecules from PubChem BioAssay (NCI) can be followed below.

Test [1] is described as follows: NCI Yeast Anticancer Drug Screen. Data for the rad50 strain (AID 155).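 Note: 0% = growth of vehicle-only cultures of the same strain.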 Particulars: S. cerevisiae rad50 strain growth inhibition, stronger effect = higher value. The method, boiled down:
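DNA repair mutant yeast, compound exposure, growth read-out; inhibition is taken relative to vehicle.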

Test [2] can be described thus: NCI Yeast Anticancer Drug Screen. Data for the mec2-1 strain (AID 157). Particulars: S. cerevisiae mec2-1 strain, stronger effect = higher value. The method in brief: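 Vehicle-treated cultures served as reference for growth inhibition of compound-exposed mec2-1 yeast.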
A short description of test [3]: NCI Yeast Anticancer Drug Screen. Data for the sgs1 mgt1 strain (AID 161).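 Note: 0% = growth of cultures given vehicle only.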 As to conditions: S. cerevisiae sgs1 mgt1 strain, stronger effect = higher value. The method in brief: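 Genetically altered yeast, compound exposure, growth inhibition relative to vehicle.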
The nature of test [4]: NCI Yeast Anticancer Drug Screen. Data for the cln2 rad14 strain (AID 165).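 Note: 0% = growth equal to vehicle treated cultures.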 As to conditions: S. cerevisiae cln2 rad14 strain, stronger effect = higher value. The method, boiled down: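 Each compound was tested on cln2 rad14 yeast. Inhibition of growth was calculated against vehicle-exposed controls.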
The nature of test [5]: NCI Yeast Anticancer Drug Screen. Data for the bub3 strain (AID 167). As to conditions: S. cerevisiae bub3 mutant strain, stronger effect = higher value. The method in brief: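 In this screen, a yeast mutant lacking normal mitotic checkpoint function is challenged with compound. Relative growth versus vehicle gives the inhibition value.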
Test [6] can be described thus: NCI Yeast Anticancer Drug Screen. Data for the mlh1 rad18 strain (AID 175). As to conditions: S. cerevisiae mlh1 rad18 strain growth inhibition, stronger effect = higher value. The method, boiled down:
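Vehicle-treated cultures served as the reference for growth inhibition in a yeast strain carrying DNA damage repair alterations exposed to each compound.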

Where [7] appears, read: at 5.0 µM (retest, dose inferred, filed as 0.5).
Where [8] appears, read: at 50.0 µM (retest, dose inferred, filed as 5.0).

Structures are written as SMILES. Where “and” joins values, the source holds several entries; their conditions need not be identical. Equal values may be shown once. Compounds without any hit were thinned out: in the full panel of roughly 79,000, 15% have a hit. More than one record can exist for a structure, and the calls need not agree. Calls of active or inactive are those of the source. Cut-off read from the data, not from the text of the source: active = growth inhibition above about 70%; inactive = the rest.

Take `Oc1ccc(C(O)(c2ccccc2)c2ccccc2)cc1`: the growth inhibition in test [1] (setting [7]) was 45% (inactive) and 42% (inactive); in test [1] (setting [8]), 57% (inactive) and 91% (active); in test [1] (at 50.0 µM), 88.8% (active) and 71.1% (active); in test [2] (setting [7]), 51% (inactive) and 25% (inactive); in test [2] (setting [8]) it was 59% (inactive) and 89% (active); in test [2] (at 50.0 µM), 91.2% (active) and 89.2% (active). The growth inhibition in test [3] (setting [7]) is -30% (inactive) and 35% (inactive); in test [3] (setting [8]) it was 30% (inactive) and 89% (active); in test [3] (at 50.0 µM), 92% (active) and 48.6% (inactive); in test [4] (setting [7]) it was 45% (inactive) and 29% (inactive); in test [4] (setting [8]), 63% (inactive) and 90% (active); in test [4] (at 50.0 µM), 89.9% (active) and 65.8% (inactive). Besides, the growth inhibition in test [5] (setting [7]) was 21% (inactive) and 36% (inactive); in test [5] (setting [8]), 48% (inactive) and 94% (active); in test [5] (at 50.0 µM) it was 90.2% (active) and 59.2% (inactive); in test [6] (setting [7]), 40% (inactive) and 45% (inactive); in test [6] (setting [8]), 60% (inactive) and 95% (active); in test [6] (at 50.0 µM) it was 88.5% (active) and 69.3% (inactive).

With `Oc1c(Cl)c(Cl)c(Cl)c2ccccc12`, the growth inhibition in test [1] (setting [7]) is 84% (active); in test [1] (setting [8]) it was 95% (active); in test [1] (at 50.0 µM), 95.5% (active); in test [2] (setting [7]), 79% (active); in test [2] (setting [8]), 98% (active); in test [2] (at 50.0 µM), 96.8% (active). Further, the growth inhibition is 38% (inactive) in test [3] (setting [7]); 34% (inactive) in test [3] (setting [8]); 95.9% (active) in test [3] (at 50.0 µM); 39% (inactive) in test [4] (setting [7]); 94% (active) in test [4] (setting [8]); 53.4% (inactive) in test [4] (at 50.0 µM). Further, the growth inhibition in test [5] (setting [7]) was 92% (active); in test [5] (setting [8]), 93% (active); in test [5] (at 50.0 µM), 91.2% (active); in test [6] (setting [7]), 87% (active); in test [6] (setting [8]), 98% (active); in test [6] (at 50.0 µM) it was 96.7% (active).

For the molecule `Clc1ccc(CNNCc2ccc(Cl)cc2)cc1`, the growth inhibition in test [1] (setting [7]) is -12% (inactive); in test [1] (setting [8]) it was 85% (active); in test [1] (at 50.0 µM), 7.2% (inactive) and 78.7% (active); in test [2] (setting [7]) it was 0% (inactive); in test [2] (setting [8]), 96% (active); in test [2] (at 50.0 µM) it was -3.05% (inactive) and -2.3% (inactive). Moreover, the growth inhibition is -2% (inactive) in test [3] (setting [7]); 98% (active) in test [3] (setting [8]); -3% (inactive) and 58.5% (inactive) in test [3] (at 50.0 µM); -1% (inactive) in test [4] (setting [7]); 72% (active) in test [4] (setting [8]); -10.4% (inactive) and 16.6% (inactive) in test [4] (at 50.0 µM). Also, the growth inhibition was 46% (inactive) in test [5] (setting [7]); 96% (active) in test [5] (setting [8]); -9.95% (inactive) and 72.6% (active) in test [5] (at 50.0 µM); -2% (inactive) in test [6] (setting [7]); 94% (active) in test [6] (setting [8]); 11.7% (inactive) and 67.8% (inactive) in test [6] (at 50.0 µM).

For the molecule `CC(O)CN1CCN(CC(C)O)CC1.[I][Pt+2][I]` (stereo unspecified), the growth inhibition is -5% (inactive) in test [1] (setting [7]); 27% (inactive) in test [1] (setting [8]); 59.7% (inactive) in test [1] (at 50.0 µM); -295% (inactive) in test [2] (setting [7]); 11% (inactive) in test [2] (setting [8]); 37.2% (inactive) in test [2] (at 50.0 µM). Besides, the growth inhibition in test [3] (setting [7]) is -1% (inactive); in test [3] (setting [8]) it was 16% (inactive); in test [3] (at 50.0 µM) it was 78.9% (active); in test [4] (setting [7]) it was 2% (inactive); in test [4] (setting [8]) it was 7% (inactive); in test [4] (at 50.0 µM), 17.9% (inactive). The growth inhibition in test [5] (setting [7]) was -1% (inactive); in test [5] (setting [8]), 2% (inactive); in test [5] (at 50.0 µM), -2% (inactive); in test [6] (setting [7]), -2% (inactive); in test [6] (setting [8]) it was 16% (inactive); in test [6] (at 50.0 µM), 92.7% (active).

`O=C(/C=C/c1cccnc1)c1ccccc1`: the growth inhibition in test [1] (setting [7]) is 2% (inactive); in test [1] (setting [8]), 48% (inactive); in test [1] (at 50.0 µM) it was 9.2% (inactive) and 25.8% (inactive); in test [2] (setting [7]), 0% (inactive); in test [2] (setting [8]), 67% (inactive); in test [2] (at 50.0 µM) it was -9.2% (inactive) and 41.6% (inactive). The growth inhibition is -1% (inactive) in test [3] (setting [7]); 65% (inactive) in test [3] (setting [8]); -15.7% (inactive) and 61.4% (inactive) in test [3] (at 50.0 µM); 5% (inactive) in test [4] (setting [7]); 14% (inactive) in test [4] (setting [8]); 15.1% (inactive) and 3.65% (inactive) in test [4] (at 50.0 µM). Further, the growth inhibition in test [5] (setting [7]) is 0% (inactive); in test [5] (setting [8]), 40% (inactive); in test [5] (at 50.0 µM), -10% (inactive) and 25.5% (inactive); in test [6] (setting [7]) it was 4% (inactive); in test [6] (setting [8]), 36% (inactive); in test [6] (at 50.0 µM) it was -21.9% (inactive) and 69.2% (inactive).

As for `CCCCCC[C@H](C/C=C\CCCCCCCC(=O)OC)OC(C)=O`, the growth inhibition in test [1] (setting [7]) was -6% (inactive); in test [1] (setting [8]), 27% (inactive); in test [1] (at 50.0 µM) it was -0.2% (inactive) and -4.1% (inactive); in test [2] (setting [7]) it was -4% (inactive); in test [2] (setting [8]), 69% (inactive); in test [2] (at 50.0 µM) it was 2.25% (inactive) and -0.75% (inactive). Besides, the growth inhibition was -6% (inactive) in test [3] (setting [7]); 42% (inactive) in test [3] (setting [8]); 29.2% (inactive) and -40.8% (inactive) in test [3] (at 50.0 µM); -1% (inactive) in test [4] (setting [7]); -4% (inactive) in test [4] (setting [8]); 73.5% (active) and 54.6% (inactive) in test [4] (at 50.0 µM). Also, the growth inhibition in test [5] (setting [7]) is -6% (inactive); in test [5] (setting [8]), 92% (active); in test [5] (at 50.0 µM), 3.65% (inactive) and -26.2% (inactive); in test [6] (setting [7]), -3% (inactive); in test [6] (setting [8]) it was 21% (inactive); in test [6] (at 50.0 µM) it was 9.45% (inactive) and -22.9% (inactive).

For `OC1CC2CCCC(C1)C2` (stereo unspecified), the growth inhibition in test [1] (setting [7]) was -2% (inactive); in test [1] (setting [8]) it was 3% (inactive); in test [1] (at 50.0 µM), -17.8% (inactive); in test [2] (setting [7]), 4% (inactive); in test [2] (setting [8]) it was 1% (inactive); in test [2] (at 50.0 µM), 17.8% (inactive). The growth inhibition in test [3] (setting [7]) was -2% (inactive); in test [3] (setting [8]), 3% (inactive); in test [3] (at 50.0 µM) it was -12.2% (inactive); in test [4] (setting [7]) it was -5% (inactive); in test [4] (setting [8]), -3% (inactive); in test [4] (at 50.0 µM), 72.5% (active). For the same molecule, the growth inhibition in test [5] (setting [7]) is 0% (inactive); in test [5] (setting [8]) it was -10% (inactive); in test [5] (at 50.0 µM), -18.6% (inactive); in test [6] (setting [7]), -1% (inactive); in test [6] (setting [8]), -2% (inactive); in test [6] (at 50.0 µM), -1.65% (inactive).
